Experimental findings from PubChem BioAssay are described below.

Assay [1] in a line: blockers of polyQ-driven CASP3 activation – cell-based (AID 1583). The conditions noted are these: polyglutamine-induced caspase-3 activation, cell assay; stronger effect = higher value;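 tested at 10 µM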.
Assay [2] in a line: yeast 75Q aggregation reduction – 75Q-TubU reporter (AID 1593). The conditions noted are these: Yeast 75Q polyglutamine aggregation reporter.
Assay [3] can be described thus: restoration of touch response, mutant HTT neurons – whole organism, C. elegans mechanosensory neurons, N-terminal huntingtin (AID 1599). The conditions noted are these: C. elegans polyQ-huntingtin mechanosensory neurons, stronger effect = higher value.
A short description of assay [4]: blockers of cytochrome c efflux from mitochondria – biochemical, purified mitochondria (AID 1603).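 Also: mouse liver mitochondria challenged with calcium chloride; signal normalized to the plate average as 100%.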 The conditions noted are these: stronger effect = lower value.
Assay [5] is described as follows: polyglutamine aggregate formation blockers (AID 1604). The conditions noted are these: polyglutamine-induced protein aggregation inhibition assay; stronger effect = higher value; tested at 2.5 µM.
Assay [6] can be described thus: glutamate transport activators, MN-1 cells, MN-1 cell line (AID 1612).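 Also: tested at 1 µM final; 0% = mean of DMSO vehicle wells on each plate; positive means more glutamate uptake than control and negative means less.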 The note with it: MN-1 motor neuron cells, stronger effect = higher value.
Assay [7] is described as follows: 75Q-TubH aggregate inhibition, S. cerevisiae, yeast (AID 1616). The conditions noted are these: S. cerevisiae 75Q-TubH polyglutamine aggregation suppression; stronger effect = higher value.
The nature of assay [8]: compounds altering viability of human ES cells (AID 493140; call rule not given here;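 also: cells exposed to compounds for four days before counting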). The conditions noted are these: human embryonic stem cell survival screen; stronger effect = higher value.
Assay [9] can be described thus: signal quenchers or enhancers, Cy5 substrate/SSB – biochemical, NIH Clinical Collection, E. coli SSB, artefact control for HCV NS3 helicase inhibitor project (AID 743268; call rule not given here). The note with it: Cy5-oligo bound E. coli SSB, fluorescence interference.
The test system of assay [10] is Hepatitis C virus NS3 helicase. The assay is described as follows: blockers of NS3h binding to DNA – biochemical, fluorescence polarization, NIH Clinical Collection, primary screen (AID 743270; call rule not given here). The note with it: NS3 helicase binding to Cy5-dT15 DNA, stronger effect = higher value, concentration not given here. On the technique in general: Fluorescence polarisation rises when a labelled molecule tumbles more slowly, as on binding a larger partner.

In assay [11] the target is Single-stranded DNA-binding protein (Escherichia coli (strain K12)) (UniProt P0AGE0). The assay is described as follows: SSB-ssDNA binding inhibitors – biochemical, fluorescence polarization, NIH Clinical Collection, counter-screen for HCV NS3 helicase inhibitor project (AID 743271; in the data active = inhibition above about 28%). The conditions noted are these: E. coli SSB-DNA binding, stronger effect = higher value, concentration not given here.

Assay [12] can be described thus: compounds distorting NS3 helicase fluorescence signal – biochemical, NIH Clinical Collection, artefact control for HCV NS3 helicase inhibitor project (AID 743272; call rule not given here;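 also: HCV NS3 helicase with a Cy5 labelled single stranded DNA probe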). The note with it: fluorescence interference counterscreen, HCV NS3 helicase assay; stronger effect = lower value.
Assay [13] can be described thus: galactose survival enhancers in mitochondrial complex I cybrids – cell-based, galactose medium, ATP luminescence, primary screen (AID 1645843;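 active = z-score of at least 1.8 in each of two replicates, scored against plate mean and spread of sample wells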;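 also: positive z means more ATP and so rescue of galactose-driven cybrid death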). The conditions noted are these: complex I mutant cybrid cells, 72 h, stronger effect = higher value.
The test system of assay [14] is R275C. The assay is described as follows: BK channel mutant inhibitors and activators – cell-based, U2OS BacMam, thallium flux, beta subunits, selectivity assay, profiling panel (AID 1259406).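 Also: initial slope of Thallos dye fluorescence rise after thallium is added; log ratio against the mean of 0.3% DMSO vehicle wells on the same plate.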 The note with it: U2OS BacMam BK variants, at 30 µM.
The test system of assay [15] is R275C/beta1. The description is as above. The note with it: U2OS BacMam BK variants, at 30 µM.
The test system of assay [16] is R275C/beta2Delta. The assay is described as above. The note with it: U2OS BacMam BK variants, at 30 µM.
For assay [17], the system named is R275C/beta4. Described as above. The note with it: U2OS BacMam BK variants, at 30 µM.
Assay [18] concerns R275C/Slo1WT/beta2. Described as above. The note with it: U2OS BacMam BK variants, at 30 µM.
Assay [19] is described as follows: growth inhibition, single agents and combos, ICB984, cell-based, cisplatin or BGB combos, synergistic combos for chromothripsis tumors (AID 1671451; call rule not given here;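 also: cells exposed for 96 hours before readout; 0% = vehicle DMSO and 100% = killing by high DMSO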). The note with it: ICB984 medulloblastoma cells, drug combinations, stronger effect = higher value.

Structures are written as SMILES. Where “and” joins values, the source holds several entries; their conditions need not be identical. Equal values may be shown once. For part of these data: Potency and affinity values are given separately. Calls of active or inactive are those of the source.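 The calls were made as follows, unless noted: active = thallium flux through the channel raised or lowered by more than 3 SD from vehicle-only wells, actives on both sides; inactive = the rest.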

For the molecule `N[C@@H]1CONC1=O`, the inhibition (in general, the relative decrease from the control value, in per cent) in assay [1] was 3.67%; in assay [10], 5.94% (inactive) and -1.36% (inactive); in assay [11] it was 2.98% (inactive) and 0.29% (inactive). In addition, the score in assay [2] was found to be 1.72. In addition, the rescue above control in assay [3] was -2.84. Also, in assay [4], the cytochrome c release ratio was 0.8. The inhibition of aggregation in assay [5] was found to be 65.4%. Also, the glutamate uptake change in [6] was -3.66%. In assay [7], this molecule displayed an aggregation suppression score of 1.32. Also, in assay [8], the survival is 4.33 (inactive). In addition, the fluorescence ratio is 0.99 (inactive) and 1.05 (inactive) in assay [9]; 0.95 (inactive) and 1.03 (inactive) in [12]. Moreover, the z-score in assay [13] was 0.55 (inactive) and 0.975 (inactive). In addition, the log fold change Tl+ flux in assay [14] was -0.00755 (inactive) and 0.0374 (inactive); in assay [15], 0.00647 (inactive) and 0.0301 (inactive); in [16], 0.0216 (inactive) and -0.0265 (inactive); in assay [17], 0.00356 (inactive); in assay [18], -0.00809 (inactive).
For the molecule `CC1=NS(=O)(=O)c2cc(Cl)ccc2N1`, in assay [8], the survival is 11.5 (inactive). The fluorescence ratio in assay [9] was 1 (inactive); in [12] it was 0.99 (inactive). The values for the inhibition in [10] and in [11] were 5.94% (inactive) and 4.52% (inactive), respectively. Also, the log fold change Tl+ flux in assay [14] was -0.00922 (inactive); in [15] it was 0.0109 (inactive); in assay [16] it was 0.00734 (inactive); in [17], 0.0187 (inactive); in assay [18], 0.0541 (inactive).
As to `CC(C)C(=O)Nc1ccc([N+](=O)[O-])c(C(F)(F)F)c1`, the results for the inhibition in [1], in assay [10] and in assay [11] were 28.6%, -1.36% (inactive) and 2.57% (inactive), respectively. This molecule came in with a score in assay [2] of 0.95. In assay [3], this molecule yielded a rescue above control of 0. Also, the cytochrome c release ratio in assay [4] came out at 0.83. Also, the inhibition of aggregation in [5] was 22.5%. Moreover, the glutamate uptake change in assay [6] was -7.31%. This molecule displayed an aggregation suppression score in assay [7] of 0.664. For the same molecule, in assay [8], the survival was 18.4 (inactive). The fluorescence ratio in [9] is 0.94 (inactive); in [12], 0.88 (inactive). In addition, in assay [13], the z-score is -0.565 (inactive) and -0.735 (inactive) and -1.1 (inactive). The log fold change Tl+ flux in assay [14] was -0.0976 (active); in assay [15], -0.0165 (inactive); in assay [16] it was 0.0539 (inactive); in [17], -0.0876 (inactive); in assay [18], -0.0286 (inactive).
With `O=C1c2c(O)ccc(O)c2C(=O)c2c(NCCNCCO)ccc(NCCNCCO)c21`, the inhibition in assay [1] was 63.3%; in [10], 128% (active); in assay [11], 121% (active); in assay [19] (BGB IC20 combo, at 0.005 µM), 17.1%; in assay [19] (BGB IC40 combo, at 0.005 µM) it was 14.7%; in assay [19] (BGB IC40 combo, at 0.05 µM), 101%. For the same molecule, the inhibition in [19] (at 0.5 µM) was -30% (inactive); in assay [19] (cisplatin combo, at 0.05 µM), 101%; in assay [19] (cisplatin combo, at 0.5 µM), -40.5%; in [19] (cisplatin combo, at 5 µM), -32.5%; in [19] (measured here: 5 uM single agent, at 5 µM) it was -34.5%. The molecule further returned a score in [2] of -2.9. Also, the rescue above control in assay [3] is 0. Further, in assay [4], the cytochrome c release ratio stood at 3.49. In assay [5], this molecule returned an inhibition of aggregation of 52.2%. For the same molecule, the glutamate uptake change in assay [6] was -30.1%. In addition, in [7], the aggregation suppression score is -1.69. In addition, the survival in assay [8] was 0.583 (inactive). Moreover, the values for the fluorescence ratio in assay [9] and in [12] were 0.74 (active) and 0.92 (inactive), respectively. Besides, the z-score in [13] is -1.29 (inactive) and -1.52 (inactive) and -2.29 (inactive). The log fold change Tl+ flux is -0.0256 (inactive) in assay [14]; -0.052 (inactive) in assay [15]; -0.0164 (inactive) in [16]; -0.0611 (inactive) in assay [17]; -0.0613 (inactive) in assay [18].
